Tests used:
Test in all cases: yeast three-hybrid, YBZ-1, SC-Leu-His + 0.5 mM 3-AT, 4 days
Conditions in all cases: tags: N-Gal4 AD-HA kept; label: inside an RPR1-promoter hybrid RNA with tandem MS2 sites; ssRNA
PUM1 PUF domain R6-WWG = molecular target: T1, PUM1 PUF domain R6-WWG (Homo sapiens, UniProt Q14671 828-1176, N1043W;Y1044W;Q1047G)
T1 sequence: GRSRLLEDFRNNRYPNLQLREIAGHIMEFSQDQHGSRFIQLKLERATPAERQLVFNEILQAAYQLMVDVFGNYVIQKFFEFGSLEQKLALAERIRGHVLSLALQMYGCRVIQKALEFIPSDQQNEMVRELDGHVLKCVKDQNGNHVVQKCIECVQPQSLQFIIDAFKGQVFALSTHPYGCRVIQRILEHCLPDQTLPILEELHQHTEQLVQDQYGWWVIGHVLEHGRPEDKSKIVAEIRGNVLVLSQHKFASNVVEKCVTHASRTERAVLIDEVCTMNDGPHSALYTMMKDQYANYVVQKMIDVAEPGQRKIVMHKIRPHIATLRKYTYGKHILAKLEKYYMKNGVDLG
How it was run: (§1)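 Sequencing with Illumina followed PCR amplification of the repeat regions from transformants grown four days on SC-Leu (input) or SC-Leu-His + 0.5 mM 3-AT (selection). The transformants were strain YBZ-1 with a LexA–MS2 coat fusion and a HIS3 reporter, carrying Pumilio-1 PUF domain libraries and matching RNA elements. The interaction score is the log change in variant frequency from input to selection, computed in log2 with a pseudocount of 1 for absent variants.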

PUM1 PUF domain R5-GKN = PUM1 PUF domain R5-GKN (Homo sapiens, UniProt Q14671 828-1176, C1007G;R1008K;Q1011N)
How it was run: as §1

PUM1 PUF domain R3-FSK = PUM1 PUF domain R3-FSK (Homo sapiens, UniProt Q14671 828-1176, C935F;R936S;Q939K)
How it was run: as §1

PUM1 PUF domain R1-GWE = PUM1 PUF domain R1-GWE (Homo sapiens, UniProt Q14671 828-1176, S863G;R864W;Q867E)
How it was run: as §1

PUM1 PUF domain R4-NPA = PUM1 PUF domain R4-NPA (Homo sapiens, UniProt Q14671 828-1176, H972P;Q975A)
How it was run: as §1

PUM1 PUF domain R1-KLR = PUM1 PUF domain R1-KLR (Homo sapiens, UniProt Q14671 828-1176, S863K;R864L;Q867R)
How it was run: as §1

PUM1 PUF domain R1-KRY = PUM1 PUF domain R1-KRY (Homo sapiens, UniProt Q14671 828-1176, S863K;Q867Y)
How it was run: as §1

PUM1 PUF domain R3-TRH = PUM1 PUF domain R3-TRH (Homo sapiens, UniProt Q14671 828-1176, C935T;Q939H)
How it was run: as §1

PUM1 PUF domain R8-HWI = PUM1 PUF domain R8-HWI (Homo sapiens, UniProt Q14671 828-1176, N1122H;Y1123W;Q1126I)
How it was run: as §1

PUM1 PUF domain R3-VFF = PUM1 PUF domain R3-VFF (Homo sapiens, UniProt Q14671 828-1176, C935V;R936F;Q939F)
How it was run: as §1

PUM1 PUF domain R4-NPA, sequence (Q14671 828-1176 H972P/Q975A): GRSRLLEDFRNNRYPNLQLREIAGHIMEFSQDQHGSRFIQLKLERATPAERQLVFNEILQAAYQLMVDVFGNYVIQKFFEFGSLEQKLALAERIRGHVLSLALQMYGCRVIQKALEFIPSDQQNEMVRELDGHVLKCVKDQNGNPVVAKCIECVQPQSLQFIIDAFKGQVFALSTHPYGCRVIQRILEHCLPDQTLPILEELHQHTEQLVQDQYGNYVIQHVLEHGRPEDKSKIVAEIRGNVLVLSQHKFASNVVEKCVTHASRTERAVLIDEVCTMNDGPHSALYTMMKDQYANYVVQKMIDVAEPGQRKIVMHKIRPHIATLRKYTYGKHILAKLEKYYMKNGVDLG

In the case of “GGCUAGAACUAGUGGAUCCCCCGGCGCCCGGCGGCUCGAGCCCGGGUAAGUGAAAAUAGUCUGCAUGCCGCCGGGCGCCAUGCCUGCAGGUCGACUCUAGAAAACAUG”, the binding signal (PUM1 PUF domain R6-WWG) is reported as 2.56 log2 enrichment (interaction score).

With “GGCUAGAACUAGUGGAUCCCCCGGCGCCCGGCGGCUCGAGCCCGGGUAAGUGUCAAUAGUCUGCAUGCCGCCGGGCGCCAUGCCUGCAGGUCGACUCUAGAAAACAUG” the binding signal (PUM1 PUF domain R5-GKN) was 1.57 log2 enrichment (interaction score).

For “GGCUAGAACUAGUGGAUCCCCCGGCGCCCGGCGGCUCGAGCCCGGGUAAGUGUAAGUAGUCUGCAUGCCGCCGGGCGCCAUGCCUGCAGGUCGACUCUAGAAAACAUG”, the binding signal (PUM1 PUF domain R3-FSK) was 4.08 log2 enrichment (interaction score).

With “GGCUAGAACUAGUGGAUCCCCCGGCGCCCGGCGGCUCGAGCCCGGGUAAGUGUAAAUGGUCUGCAUGCCGCCGGGCGCCAUGCCUGCAGGUCGACUCUAGAAAACAUG” the binding signal (PUM1 PUF domain R1-GWE) was 2.61 log2 enrichment (interaction score).

“GGCUAGAACUAGUGGAUCCCCCGGCGCCCGGCGGCUCGAGCCCGGGUAAGUGUACAUAGUCUGCAUGCCGCCGGGCGCCAUGCCUGCAGGUCGACUCUAGAAAACAUG” was tested, and the binding signal (PUM1 PUF domain R4-NPA) was 0.72 log2 enrichment (interaction score).

“GGCUAGAACUAGUGGAUCCCCCGGCGCCCGGCGGCUCGAGCCCGGGUAAGUGUAUAUAGUCUGCAUGCCGCCGGGCGCCAUGCCUGCAGGUCGACUCUAGAAAACAUG” was tested, and the binding signal (PUM1 PUF domain R4-NPA) was 4 log2 enrichment (interaction score).

In the case of “GGCUAGAACUAGUGGAUCCCCCGGCGCCCGGCGGCUCGAGCCCGGGUAAGUGUAAAUUGUCUGCAUGCCGCCGGGCGCCAUGCCUGCAGGUCGACUCUAGAAAACAUG”, the binding signal (PUM1 PUF domain R1-KLR) is reported as 4.29 log2 enrichment (interaction score) and the binding signal (PUM1 PUF domain R1-KRY) is reported as 3.65 log2 enrichment (interaction score).

With “GGCUAGAACUAGUGGAUCCCCCGGCGCCCGGCGGCUCGAGCCCGGGUAAGUGUUAAUAGUCUGCAUGCCGCCGGGCGCCAUGCCUGCAGGUCGACUCUAGAAAACAUG” the binding signal (PUM1 PUF domain R5-GKN) was 3.34 log2 enrichment (interaction score).

With “GGCUAGAACUAGUGGAUCCCCCGGCGCCCGGCGGCUCGAGCCCGGGUAAGUGUAAAUAGUCUGCAUGCCGCCGGGCGCCAUGCCUGCAGGUCGACUCUAGAAAACAUG” the binding signal (PUM1 PUF domain R6-WWG) was 4.79 log2 enrichment (interaction score), the binding signal (PUM1 PUF domain R3-TRH) was 4.48 log2 enrichment (interaction score) and the binding signal (PUM1 PUF domain R4-NPA) was 1.59 log2 enrichment (interaction score). The binding signal (PUM1 PUF domain R8-HWI) was 3.85 log2 enrichment (interaction score).

“GGCUAGAACUAGUGGAUCCCCCGGCGCCCGGCGGCUCGAGCCCGGGUAAGUGUAAUUAGUCUGCAUGCCGCCGGGCGCCAUGCCUGCAGGUCGACUCUAGAAAACAUG” was tested, and the binding signal (PUM1 PUF domain R3-TRH) was 1.56 log2 enrichment (interaction score) and the binding signal (PUM1 PUF domain R3-VFF) was 4.71 log2 enrichment (interaction score).
